Several values for one entry are separate records, joined by “and”; a condition that tells them apart may be missing. Equal entries are not always repeated. Inconclusive results are not listed. A structure can be active in one record and inactive in another. Activity calls are given as the source filed them. Unless noted, the call rests on the fitted dose curve; in most records, active means well fitted curve in the direction sought with a large enough effect in the repeat runs; inconclusive means weak or mixed curves; inactive means no such curve, though single readings can be large; an effect the other way counts as inactive or inconclusive.
Key:
[1] = qHTS assay to identify small molecule agonists of the vitamin D receptor (VDR) signaling pathway - cell viability counter screen (AID 743224); further: nearly all actives have a fitted effect of over 50% in size; further: potency means the concentration at half of the fitted maximal effect
Procedure, shortened: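 Counter screen for cytotoxicity: VDR-bla cells at 2,000 cells/well, 16 h compound exposure, then CellTiter-Glo luminescence after the beta-lactamase measurement.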

[2] = qHTS assay to identify small molecule antagonists of the vitamin D receptor (VDR) signaling pathway - cell viability counter screen (AID 743225); further: on the % scale 0 is the no-effect control and ±100 the full control effect; nearly all actives have a fitted effect of over 50% in size
Procedure, shortened: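 VDR-bla HEK 293T cells, 4 h pre-incubation at 37C, then compound plus 1-alpha,25-dihydroxyvitamin D3 (3 nM final) for 16 h. After the beta-lactamase FRET read, CellTiter-Glo was added to the same wells; luminescence after 30 min at room temperature.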

[3] = qHTS assay to identify small molecule agonists of the NFkB signaling pathway (AID 1159509; active means well fitted curve in the direction sought with a large enough effect in the signal ratio in the repeat runs, not every such curve was filed as active; the % refers to the signal ratio; further: series mostly up to about 61 µM; on the % scale 0 is the no-effect control and ±100 the full control effect)
Procedure, shortened: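 Readout: FRET fluorescence, 405 nm excitation, 460/530 nm emission; beta-lactamase expression disrupts FRET. Cells: ME-180 stably carrying NF-kB-driven bla reporter. Compound exposure 5 hr, 37 C, 5% CO2.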

[4] = qHTS assay to identify small molecule agonists of the NFkB signaling pathway - cell viability counter screen (AID 1159515; calls by dose curve; further: series mostly up to about 61 µM; on the % scale 0 is the no-effect control and ±100 the full control effect; nearly all actives have a fitted effect of over 55% in size)
Procedure, shortened: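 Counter screen run alongside the NFkB-bla agonist assay: ME-180 reporter cells exposed to compounds for 5 hr, then lysed with CellTiter-Glo in the same wells. Luminescence, read after 30 min, reflects viable cells.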

[5] = qHTS assay to identify small molecule agonists of the endoplasmic reticulum stress response signaling pathway (AID 1159516; active means well fitted activation curve with a large enough effect in the signal ratio in the repeat runs, not every such curve was filed as active; the % refers to the signal ratio; further: on the % scale 0 is the no-effect control and ±100 the full control effect)
Procedure, shortened: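 For this screen, HeLa cells stably carrying beta-lactamase under the ER stress response element received test compounds, positive controls or DMSO for 5 hr at 37 C; B/G FRET substrate was then added and dual-wavelength emission recorded.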

[6] = qHTS assay to identify small molecule agonists of the endoplasmic reticulum stress response signaling pathway - cell viability counter screen (AID 1159517; calls by dose curve; further: series mostly up to about 61 µM; on the % scale 0 is the no-effect control and ±100 the full control effect; nearly all actives have a fitted effect of over 50% in size)
Procedure, shortened: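 Steps: seed 1,500 ESRE-bla HeLa cells per well; incubate overnight at 37 C, 5% CO2; add compounds in DMSO for 5 hr; run FRET substrate 2 hr RT; add CellTiter-Glo, wait 30 min, read luminescence.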

[7] = biological target: Nuclear receptor ROR-gamma (Homo sapiens) (UniProt P51449); assay: qHTS assay to identify small molecule antagonists of the retinoid-related orphan receptor gamma (ROR-gamma) signaling pathway (AID 1159521; further: nearly all actives have a fitted effect of over 50% in size; further: potency means the concentration at half of the fitted maximal effect)
Procedure, shortened: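 Tet-on RORγ CHO cells carrying a ROR response element–luciferase reporter were pretreated with compounds for 2 h, then induced with 1 uM (final) doxycycline hyclate for 16 h at 37 C. Antagonism was read as decreased ONE-Glo luminescence.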

[8] = qHTS assay to identify small molecule agonists of the AP-1 signaling pathway - cell viability counter screen (AID 1159525; calls by dose curve; further: nearly all actives have a fitted effect of over 55% in size)
Procedure, shortened: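 Same-well cytotoxicity counter screen of the Tox21 10K library in ME-180 cells. The readout is ATP-dependent luminescence after 5 h compound treatment. Data are normalised to DMSO and tetra n-octyl ammonium bromide controls.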

[9] = qHTS assay to identify small molecule agonists of the AP-1 signaling pathway (AID 1159526; calls by dose curve; further: on the % scale 0 is the no-effect control and ±100 the full control effect)
[10] = biological target: Retinoic acid receptor RXR-alpha (Homo sapiens) (UniProt P19793); assay: qHTS assay to identify small molecule agonists of the RXR signaling pathway (AID 1159527; calls by dose curve; further: nearly all actives have a fitted effect of over 35% in size; further: potency means the concentration at half of the fitted maximal effect)
Procedure, shortened: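 GeneBLAzer RXR-alpha-UAS-bla HEK 293T cells in medium with 2% charcoal-stripped FBS, pre-incubated 5 hr at 37 C, then exposed to compounds 16 hr. Beta-lactamase reporter read by FRET substrate, 2 hr room temperature, 460/530 nm emission.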

[11] = qHTS assay to identify small molecule agonists of the RXR signaling pathway - cell viability counter screen (AID 1159529)
Procedure, shortened: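 RXR-alpha-UAS-bla HEK 293T cells in medium with 2% charcoal-stripped FBS were preincubated 5 hr, then exposed to compounds for 16 hr at 37 C. Viability was read as CellTiter-Glo luminescence after 30 min at room temperature.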

[12] = qHTS assay to identify small molecule antagonists of the retinoid acid receptor (RAR) signaling pathway - cell viability counter screen (AID 1159551); further: on the % scale 0 is the no-effect control and ±100 the full control effect; nearly all actives have a fitted effect of over 35% in size
Procedure, shortened: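 Measured by luminescent ATP detection, viability reflects C3RL4 cells treated 6 h at 37 C with test chemicals in the presence of 1 uM (final) retinol.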

[13] = qHTS assay to identify small molecule agonists of the retinoic acid receptor (RAR) signaling pathway (AID 1159553); further: potency means the concentration at half of the fitted maximal effect
Procedure, shortened: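 6 hr compound exposure (DMSO vehicle) of overnight-plated C3RL4 RARE-luc cells at 37 C; luminescence quantified after 30 min RT with luciferase reagent.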

[14] = qHTS assay to identify small molecule antagonists of the estrogen related receptor (ERR) signaling pathway from Tox21 library - cell viability counter screen (AID 1224834); further: on the % scale 0 is the no-effect control and ±100 the full control effect; nearly all actives have a fitted effect of over 30% in size
Procedure, shortened: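 Seeded ERR cells were rested 6 h at 37 C/5% CO2 before compounds, positive and negative controls or DMSO were added. Incubation continued for 17.5 h, and viability was then quantified by CellTiter-Fluor fluorescence.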

[15] = biological target: Luciferin 4-monooxygenase (Photinus pyralis) (UniProt P08659); assay: qHTS assay to identify small molecule inhibitors of firefly luciferase (AID 1224835); further: series mostly up to about 120 µM; on the % scale 0 is the no-effect control and ±100 the full control effect; nearly all actives have a fitted effect of over 25% in size
Procedure, shortened: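 Biochemical qHTS: compounds run as interplate titrations against purified firefly enzyme, with D-luciferin and ATP each at its KM concentration. Light output recorded by CCD imaging.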

[16] = qHTS assay to identify small molecule agonists of the constitutive androstane receptor (CAR) signaling pathway - cell viability counter screen (AID 1224836); further: series mostly up to about 92 µM; on the % scale 0 is the no-effect control and ±100 the full control effect; nearly all actives have a fitted effect of over 45% in size
Procedure, shortened: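 HepG2 cells stably carrying hCAR and a CYP2B6-2.2kb reporter were plated 4 h, then given compounds at 15 concentrations plus PK11195 (final 0.75 uM). After 23 h at 37 C, viability was read by CellTiter-Fluor fluorescence.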

[17] = qHTS assay to identify small molecule antagonists of the retinoid-related orphan receptor gamma (ROR-gamma) signaling pathway - cell viability counter screen (AID 1159520)
Procedure, shortened: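 Tet-on ROR gamma CHO cells were given compounds for 2 hr, then doxycycline hyclate at 1 uM final, and incubated 16 hr at 37 C. Viability was measured as ATP content by CellTiter-Glo luminescence.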

[18] = qHTS assay to identify small molecule antagonists of the retinoic acid receptor (RAR) signaling pathway (AID 1159552)
Procedure, shortened: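 RARE-luc C3RL4 cells; cpds + 1 uM (final) retinol, 6 hr, 37 C/5% CO2; luciferase reagent, 30 min RT, luminescence readout. Inhibitors of retinol-driven signal scored.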

[19] = qHTS assay to identify small molecule antagonists of the estrogen related receptor (ERR) signaling pathway - cell viability counter screen (AID 1224818); further: series mostly up to about 46 µM; on the % scale 0 is the no-effect control and ±100 the full control effect
Procedure, shortened: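 Compounds dissolved in DMSO were applied to ERR cells seeded at 2,000 per well 6 h earlier. Cell viability followed 17.5 h later via 30-min CellTiter-Fluor fluorescence.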

[20] = qHTS assay to identify small molecule antagonists of the estrogen related receptor signaling pathway with the pleiotropic PPARgamma coactivator (PGC) cell viability counter screen (AID 1224822)
Procedure, shortened: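 Counter screen for cell viability: PGC/ERR cells, 6 h pre-incubation after plating, 17.5 h compound exposure at 37 C, fluorescence from CellTiter-Fluor after 30 min.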

Chain of Luciferin 4-monooxygenase (Photinus pyralis) (P08659 whole entry, looked up): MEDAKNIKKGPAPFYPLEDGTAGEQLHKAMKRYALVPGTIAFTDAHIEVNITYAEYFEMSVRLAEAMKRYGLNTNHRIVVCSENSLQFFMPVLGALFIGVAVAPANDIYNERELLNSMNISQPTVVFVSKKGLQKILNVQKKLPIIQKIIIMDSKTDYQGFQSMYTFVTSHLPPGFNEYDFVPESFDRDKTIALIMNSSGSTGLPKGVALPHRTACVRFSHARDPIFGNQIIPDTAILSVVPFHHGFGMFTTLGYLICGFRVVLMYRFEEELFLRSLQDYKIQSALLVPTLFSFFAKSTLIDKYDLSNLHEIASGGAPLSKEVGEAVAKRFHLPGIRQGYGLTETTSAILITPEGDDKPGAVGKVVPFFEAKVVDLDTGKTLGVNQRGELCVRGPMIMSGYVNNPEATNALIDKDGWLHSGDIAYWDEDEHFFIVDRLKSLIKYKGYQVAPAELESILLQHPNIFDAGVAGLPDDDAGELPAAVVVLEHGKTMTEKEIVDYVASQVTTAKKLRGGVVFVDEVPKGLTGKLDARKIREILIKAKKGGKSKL
Chain of Retinoic acid receptor RXR-alpha (Homo sapiens) (P19793 whole entry, looked up): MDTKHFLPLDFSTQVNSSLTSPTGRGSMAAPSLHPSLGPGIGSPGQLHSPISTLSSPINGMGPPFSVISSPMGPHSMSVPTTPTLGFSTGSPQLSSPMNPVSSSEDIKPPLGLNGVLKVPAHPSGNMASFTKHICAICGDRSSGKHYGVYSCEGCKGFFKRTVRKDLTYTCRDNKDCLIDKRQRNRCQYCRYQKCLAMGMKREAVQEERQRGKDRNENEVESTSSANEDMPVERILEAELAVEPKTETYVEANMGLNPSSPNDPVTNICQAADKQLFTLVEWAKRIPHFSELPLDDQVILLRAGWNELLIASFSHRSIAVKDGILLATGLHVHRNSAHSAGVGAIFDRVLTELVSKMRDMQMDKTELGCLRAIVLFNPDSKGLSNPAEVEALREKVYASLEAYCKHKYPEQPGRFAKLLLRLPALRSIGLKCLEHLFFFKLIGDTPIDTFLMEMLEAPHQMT

CC(=O)OCC(=O)[C@@]12N=C(C)O[C@@H]1C[C@H]1[C@@H]3CCC4=CC(=O)C=C[C@]4(C)[C@H]3[C@@H](O)C[C@@]12C
inactive: Potency [1] | outcome [2] | outcome [3] | outcome [4] | outcome [5] | outcome [6] | Potency [7] | Potency [8] | outcome [9] | Potency [10] | Potency [11] | outcome [12] | Potency [13] | Potency [14] | Potency [15] | Potency [16]

CN(C)CCCN
inactive: Potency [1] | outcome [2] | outcome [3] | outcome [4] | outcome [5] | outcome [6] | Potency [7] | outcome [9] | Potency [10] | Potency [11] | outcome [12] | Potency [14] | Potency [15] | Potency [16]

OCCOCCOCCO
inactive: Potency [1] | outcome [2] | outcome [3] | outcome [4] | outcome [5] | outcome [6] | Potency [7] | outcome [9] | Potency [11] | outcome [12] | Potency [14] | Potency [15] | Potency [16]

C=C(C)C(=O)Nc1ccc(Cl)c(Cl)c1
inactive: Potency [1] | outcome [2] | outcome [3] | outcome [4] | outcome [5] | outcome [6] | Potency [7] | Potency [8] | outcome [9] | Potency [10] | Potency [11] | outcome [12] | Potency [14] | Potency [15] | Potency [16]

O=C(O)[C@H](O)[C@@H](O)[C@H](O)[C@H](O)CO
inactive: Potency [1] | outcome [2] | outcome [3] | outcome [4] | outcome [5] | outcome [6] | Potency [17] | activation [9] 7.9% [at 2.72 µM] | Potency [10] | Potency [11] | outcome [12] | Potency [18] | Potency [13] | Potency [14] | Potency [15] | Potency [16]

CC(=O)Nc1ccccc1
inactive: Potency [1] | outcome [2] | outcome [3] | outcome [4] | outcome [5] | outcome [6] | Potency [17] | Potency [8] | outcome [9] | Potency [10] | Potency [11] | outcome [12] | Potency [18] | Potency [13] | Potency [14] | Potency [15] | Potency [16]

CCC(O)OCCCOC (configuration not stated)
inactive: Potency [1] | outcome [2] | outcome [3] | outcome [4] | outcome [5] | outcome [6] | Potency [7] | Potency [8] | outcome [9] | Potency [10] | Potency [11] | outcome [12] | Potency [14] | Potency [15] | Potency [16]

NNc1nncc2ccccc12
active: Potency [13] 770 nM and 5.17 µM
inactive: Potency [1] | outcome [2] | outcome [3] | outcome [4] | outcome [5] | outcome [6] | Potency [7] | activation [9] -4.28% [at 15.8 µM] | activation [10] -4.54% [at 15.8 µM] | activity change, negative = cytotoxicity [11] -0.524% [at 15.8 µM] | outcome [12] | Potency [18] | outcome [19] | outcome [20] | viability change, negative = cytotoxic [14] 6.05% [at 19 µM] | Potency [16]

CCCCCOC(C)=O
inactive and 49 µM (active): Potency [1]
active: Potency [10] 279 nM
inactive: outcome [2] | outcome [3] | outcome [4] | outcome [5] | outcome [6] | Potency [8] | outcome [9] | Potency [11] | outcome [12] | Potency [18] | Potency [13] | Potency [14] | Potency [15] | Potency [16]

CSCCC=O
inactive: Potency [1] | outcome [2] | outcome [3] | outcome [4] | outcome [5] | outcome [6] | Potency [7] | Potency [8] | outcome [9] | Potency [11] | outcome [12] | Potency [18] | Potency [13] | Potency [14] | Potency [15] | Potency [16]

O=C(O)CC(C(=O)O)C(CC(=O)O)C(=O)O (configuration not stated)
inactive: Potency [1] | outcome [2] | outcome [3] | outcome [4] | outcome [5] | outcome [6] | outcome [9] | Potency [10] | Potency [11] | outcome [12] | Potency [18] | Potency [13] | Potency [14] | Potency [15] | Potency [16]

O=c1[nH]c(=O)n([C@H]2CCCO2)cc1F
17.4 µM (active) and inactive: Potency [10]
inactive: Potency [1] | outcome [2] | outcome [3] | outcome [4] | outcome [5] | outcome [6] | Potency [17] | Potency [8] | outcome [9] | Potency [11] | outcome [12] | Potency [18] | Potency [13] | Potency [14] | Potency [15] | Potency [16]

COCCCOc1ccnc(CS(=O)c2nc3ccccc3[nH]2)c1C (configuration not stated)
inactive: Potency [1] | outcome [3] | outcome [4] | outcome [5] | outcome [6] | Potency [7] | Potency [8] | outcome [9] | Potency [10] | Potency [11] | outcome [12] | Potency [18] | Potency [14] | Potency [16]
active: Potency [13] 3.84 µM

Cc1ccc2oc(=O)ccc2c1
inactive: Potency [1] | outcome [2] | outcome [3] | outcome [4] | outcome [5] | outcome [6] | Potency [17] | outcome [9] | Potency [10] | Potency [11] | outcome [12] | Potency [18] | Potency [13] | Potency [14] | Potency [15] | Potency [16]

CC1=C(C)S(=O)(=O)CCS1(=O)=O
inactive: Potency [1] | outcome [2] | outcome [3] | outcome [4] | outcome [5] | Potency [17] | outcome [9] | Potency [10] | Potency [11] | outcome [12] | Potency [14] | Potency [15] | Potency [16]
active: Potency [7] 54.5 µM

CC(C)c1ccc(S(=O)(=O)O)cc1
inactive: Potency [1] | outcome [2] | outcome [3] | outcome [4] | outcome [5] | Potency [17] | Potency [7] | Potency [8] | outcome [9] | Potency [10] | Potency [11] | outcome [12] | Potency [14] | Potency [15] | Potency [16]

CC(C)(C)[C@@H](O)[C@@H](Cc1ccc(Cl)cc1)n1cncn1
inactive: Potency [1] | outcome [2] | outcome [3] | outcome [4] | outcome [5] | Potency [17] | Potency [7] | outcome [9] | Potency [11] | outcome [12] | Potency [18] | Potency [13] | Potency [14] | Potency [15] | Potency [16]

From PubChem BioAssay (Tox21)
